Screening data (PubChem BioAssay)
Sampled rows, rich in hits. Any-hit rate of the full collection: about 2.7%.
INS-1E GSIS act: GLuc luminescence reporter in INS-1E cells, primary screen for activators of glucose-dependent secretion of insulin; INS-1E GLuc reporter insulin secretion, 2-3 h; activation, % at 16.6 µM; hit rate 0.61% among 370,000;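 active = lowest replicate activation of at least 40%, so every replicate reaches that level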;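 note: 0% = median of neutral control wells and 100% = median of IBMX positive control wells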
Env fusion inh: inhibitors of HIV Env-mediated cell fusion | inhibition, % at 12.3 µM | hit rate 1.1% among 360,000 | HeLa-JRFL Env/CEM21 cell fusion, luciferase;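 active = mean replicate inhibition score of at least 50 and every replicate individually at or above 50; inconclusive = only one of the two criteria met; inactive = mean below 50 and not all replicates reaching 50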;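 note: 0% = plate neutral controls and 100% = maraviroc near 300 nM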
PAX8 reporter: lowers PAX8-driven luciferase in RMG-I cells | hit rate 1.2% among 360,000 | inhibition, % at 12.6 µM | RMG-I TPO-luciferase reporter, SteadyGlo, 24 h;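 active = mean replicate inhibition at least 60% with every replicate also reaching 60%; inconclusive = only one of the two criteria is met; inactive = mean below 60% and not all replicates reaching 60%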;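 note: luciferase light reporting Pax8 driven TPO promoter activity; plate controls were median of neutral control wells for no effect and mitoxantrone controls for full effect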
EWS-Fli block: blocks EWS/Fli oncoprotein-driven transcription; inhibition, % at 12.6 µM; hit rate 0.67% among 350,000; AID 651661; A673 NR0B1-luciferase reporter, viability-normalised;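 active = mean inhibition of at least 50% after viability correction, with every replicate also passing that limit; inconclusive = mean reaches 50% but only one of two replicates passes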;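 note: firefly luciferase signal divided by Alamar Blue viability fluorescence both relative to DMSO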
PGC1a acetyl inh: lowers PGC1a acetylation signal in U2OS cells. inhibition, % at 15.6 µM. hit rate 0.17% among 350,000. AlphaScreen anti-acetyl-lysine; with virally co-expressed GCN5 acetyltransferase;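 active = every replicate shows inhibition of at least 40%; inconclusive = mean inhibition at least 40% but some replicate below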;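 note: 0% = neutral control wells and 100% = positive control wells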
F508del corr: CFTR F508del correction in bronchial cells | CFBE cells, YFP halide quenching; stimulated with forskolin plus potentiator P3; % fluorescence drop versus neutral controls | activity (quench increase), % at 7.58 µM | hit rate 0.36% among 350,000 | AID 720511;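 active = mean added fluorescence quench of at least 8% versus neutral control, with both replicates also reaching 8%; inconclusive = only one of the mean or replicate conditions met; inactive = mean below 8% and not both replicates reaching 8%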;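 note: cells transiently co-express mutant CFTR-F508del with the halide-sensitive YFP; corrector assay measuring rescue of mutant channel to the surface after 24 h compound exposure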
Starred values were filed as active, the others as inactive; ? = inconclusive; · = not tested or not shown; [ ] = dose if it differs, or a comment.

SMILES | INS-1E GSIS act | Env fusion inh | PAX8 reporter | EWS-Fli block | PGC1a acetyl inh | F508del corr
COc1cccc(S(=O)(=O)N2CCC3(CC2)CN[C@@H](CO)c2c3c3ccc(OC)cc3n2C)c1 | -2 | -13[16.7 µM] | · | 10 | · | 0
CO[C@@H]1CN(C)C(=O)c2cc(NC(=O)C3CC3)ccc2OC[C@@H](C)N(C(=O)Nc2ccc(C(F)(F)F)cc2)C[C@H]1C | -32 | · | 13 | 4 | -7 | 1
Cn1c(N)c(C(=O)COC(=O)c2ccnc3ccccc23)c(=O)n(C)c1=O | 12 | 5 | 22 | 3 | · | 2
N#C/C(=C\c1ccc(OCc2ccc(C(=O)O)cc2)cc1)C(=O)N1CCOCC1 | -4 | 65* | 87* | 81* | · | -3
NC(Cc1ccccc1)c1csc(NC(=O)Nc2ccccc2Oc2ccccc2)n1 (stereo not given) | 8 | 60* | -9 | 14 | -71 | 0
COc1ccccc1-c1ccc2c(c1)C(C)(Cc1ccccc1C#N)C(=O)N2 (stereo not given) | -24 | 63* | 7 | 3 | · | 2
O=C(CSc1n[nH]c(=O)n1C1CC1)Nc1ccccc1 | -5 | -2 | 4 | 0 | 6 | -1
COc1ccccc1S(=O)(=O)N(C)C[C@@H]1OCc2ccccc2-c2c(n(C)c3ccccc23)C(=O)N([C@@H](C)CO)C[C@H]1C | 2 | 22[16.7 µM] | 69* | 20 | 6 | 5
C[C@H](CO)N1C[C@H](C)[C@@H](CN(C)Cc2ccc(C(F)(F)F)cc2)OCCCC[C@H](C)Oc2ccc(NC(=O)Cc3ccccc3)cc2C1=O | -1 | 40[16.7 µM] | 80* | 7 | 16 | 3
COc1cccc(CNCCc2c[nH]c3ccccc23)c1OCc1ccccc1 | -27 | · | -5 | 18 | · | -1
COc1cccc(O)c1CN1CCC(C(=O)Nc2ccc(Oc3cccnc3)cc2)CC1 | 5 | 22 | 21 | 27 | · | 0
COc1cc(C2C3=C(COC3=O)Oc3cc4c(cc32)OCO4)cc(OC)c1OC (stereo not given) | -2 | -191 | 69* | 36 | -5 | 2
CC(C)C[C@@H](CN1CCC[C@H]1CN1C(=O)C(=O)NC[C@@H]1Cc1ccccc1)N1C[C@H](Cc2ccccc2)N(CC2CCCCCC2)C(=O)C1=O | -40 | -8 | 65* | 17 | · | 3
CCN1C(=O)[C@H]2[C@H]3CN=C(SCC4CC4)N3[C@@](Cc3ccccc3)(C(=O)OC)[C@H]2C1=O | -4 | 30 | 10 | -5 | · | 0
CC[C@@]1(C(=O)OC)N[C@H](CN(C)C(C)=O)[C@@H]2C(=O)N(Cc3ccccc3)C(=O)[C@@H]21 | 24 | 18 | 3 | 1 | · | -3
CC(=O)Nc1cccc(NC(=O)CN2c3cccc4cccc(c34)S2(=O)=O)c1 | -3 | -22 | 10 | -1 | -5 | 24*
CCN1CCN(c2ccc(S(=O)(=O)N3CCOCC3)cc2NC(=O)/C=C/c2ccc([N+](=O)[O-])cc2)CC1 | -1 | -16 | 72* | 51 | 6 | -3
C[C@@H]1CCCCO[C@H](CN(C)C(=O)C2CCCCC2)[C@@H](C)CN([C@@H](C)CO)C(=O)c2cc(NC(=O)NC3CCCCC3)ccc2O1 | -26 | 1[16.7 µM] | 12 | -1 | -2 | -1
C[C@@H]1CN([C@H](C)CO)C(=O)c2cccc(NS(=O)(=O)c3ccccc3)c2O[C@@H]1CN(C)Cc1ccc(Cl)c(Cl)c1 | -9 | 81*[16.7 µM] | -15 | -8 | -8 | 1
C[C@H]1CN([C@@H](C)CO)C(=O)c2cc(-c3ccncc3)cnc2O[C@@H]1CN(C)C(=O)C1CCC1 | 23 | 6[16.7 µM] | · | 1 | -16 | 0
C[C@@H]1CN([C@@H](C)CO)C(=O)c2cc(NC(=O)Nc3ccc(C(F)(F)F)cc3)ccc2O[C@@H](C)CCCCO[C@@H]1CN(C)C(=O)Nc1ccccc1 | -2 | · | -12 | -7 | 16 | -1
Cc1ccc2c(c1)C(c1ccccc1)N(C(=O)c1c(F)cccc1Cl)CC(=O)N2 (stereo not given) | -6 | 59* | 4 | 12 | -11 | 1
CCCC(=NCCc1c(C)[nH]c2ccccc12)C1=C(O)CC(c2ccccc2)CC1=O (stereo not given) | -13 | · | · | · | · | ·
COC(=O)C[C@@H]1OC[C@H](C(C)C)N1S(=O)(=O)c1ccc(C)cc1 | 44* | -18 | -4 | -12 | · | -1
C[C@H](CO)N1C[C@H](C)[C@@H](CN(C)S(=O)(=O)c2cccs2)Oc2ncc(/C=C/c3ccccc3)cc2C1=O | -2 | 17[16.7 µM] | · | 12 | 17 | 1
C[C@@H]1CN([C@@H](C)CO)S(=O)(=O)c2ccc(C#CC3CCCC3)cc2O[C@H]1CN(C)Cc1cccnc1 | -13 | 18[16.7 µM] | 84* | 21 | 11 | 4
O=C(C[C@@H]1CC[C@@H]2NC[C@@H](O)COC[C@H]2O1)NCCN1CCCC1 | 8 | · | -46 | 26 | 6 | -3
C[C@H](O)[C@@H]1CN2CCc3c([nH]c4ccc(-c5ccc6c(c5)OCO6)cc34)[C@@H]2C[C@@H]1N(C)C(=O)NC1CCCCC1 | -22 | -12 | 90* | 43 | -23 | 7
Cc1cc(N2CCN(c3nc4ccccc4s3)CC2)n2ncnc2n1 | · | 87* | · | · | -19 | ·
